From PubChem BioAssay
The source made the active and inactive calls.

Experiments:
[1] = target: Albumin (Bos taurus) (UniProt P02769); assay: compounds binding labelled BSA control protein – biochemical, small-molecule microarray, Alexa647 label, 635/667 nm fluorescence, artefact control for SMM control protein annotation, profiling panel (AID 1118); settings: BSA-A647 binding, fluorescence 635 nm, higher = more signal;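 also: score merges 667 nm emission intensity and signal-to-noise per printed compound spot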
[2] = probe aXIP binding to arrayed compounds – biochemical, NeuroSMM set, 635/667 nm fluorescence, primary screen (AID 1119); settings: small-molecule microarray, higher = more signal, called active from +8 up or from −8 down;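 also: probe is the protein aXip251-270 applied at 1 µg/mL to compound-printed slides; binding of probe to printed compounds measured as 667 nm fluorescence plus signal to noise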
[3] = probe aNOTCH3 binding on compound microarray – biochemical, small-molecule microarray, 635/667 nm fluorescence, primary screen (AID 1120); settings: higher = more signal;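 also: probe is a biotin-tagged antibody raised against NOTCH3 rather than NOTCH3 protein; score merges spot fluorescence near 667 nm with spot signal to noise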
[4] = probe aNOTCH2 binding on compound microarray – biochemical, small-molecule microarray, 635/667 nm fluorescence, primary screen (AID 1121); settings: higher = more signal;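 also: score merges feature fluorescence read at 667 nm with its signal to noise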
[5] = target: Carbonic anhydrase 2 (Homo sapiens) (UniProt P00918); assay: compounds binding carbonic anhydrase 2 – biochemical, small-molecule microarray, Alexa647-labelled CAII, profiling panel (AID 1122); settings: CAII-A647 binding fluorescence, higher = more signal
[6] = COS7 lysate on small-molecule microarray, probe aHis, 635 nm (AID 1123); settings: COS7 cell lysate, fluorescence, higher = more signal;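 also: z-score combines 667nm fluorescence intensity with signal-to-noise per printed compound spot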
[7] = probe aLAP1 signal on lysate-treated microarray – cell lysate, small-molecule microarray, COS7 lysate, primary screen (AID 1124); settings: probe aLAP1, fluorescence, higher = more signal;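 also: lysate comes from COS7 cells expressing LAP1 and is applied at 0.3 µg/mL; score merges spot fluorescence near 667 nm with signal-to-noise over triplicate slides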
[8] = system: Sam68 (KHDRBS1); assay: compounds binding KHDRBS1 protein – biochemical, small-molecule microarray, 635 nm fluorescence, primary screen (AID 1125); settings: higher = more signal;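 also: score merges 667 nm channel intensity with signal to noise over triplicate slides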
[9] = system: Chordin-like protein 2 (CHRDL2); assay: compounds binding chordin-like 2 – biochemical, small-molecule microarray, 635 nm fluorescence, primary screen (AID 1126); settings: fluorescence 635 nm, higher = more signal;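 also: printed compound slides probed with Chrdl2 protein at 4 µg/mL for 1 h at 4 C; score merges 667 nm emission intensity with signal to noise over three replicate slides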
[10] = target: Concanavalin-A (Canavalia ensiformis) (UniProt P02866); assay: compounds binding concanavalin A lectin – biochemical, small-molecule microarray, Alexa647 label, 635 nm, artefact control for SMM control protein annotation, primary screen (AID 1127); settings: ConA-A647 binding fluorescence, higher = more signal;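 also: z combines 667 nm emission intensity with signal-to-noise across three replicate slides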
Sequence of Concanavalin-A (Canavalia ensiformis) (P02866 whole entry, looked up): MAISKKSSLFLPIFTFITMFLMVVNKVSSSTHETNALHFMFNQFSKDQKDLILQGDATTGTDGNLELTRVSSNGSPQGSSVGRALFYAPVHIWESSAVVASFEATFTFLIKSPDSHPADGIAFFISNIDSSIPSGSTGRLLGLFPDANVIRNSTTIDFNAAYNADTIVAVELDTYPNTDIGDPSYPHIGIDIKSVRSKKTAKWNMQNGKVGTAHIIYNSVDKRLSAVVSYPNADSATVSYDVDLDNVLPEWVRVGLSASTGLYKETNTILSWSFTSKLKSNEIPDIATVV

Sequence of Albumin (Bos taurus) (P02769 whole entry, looked up): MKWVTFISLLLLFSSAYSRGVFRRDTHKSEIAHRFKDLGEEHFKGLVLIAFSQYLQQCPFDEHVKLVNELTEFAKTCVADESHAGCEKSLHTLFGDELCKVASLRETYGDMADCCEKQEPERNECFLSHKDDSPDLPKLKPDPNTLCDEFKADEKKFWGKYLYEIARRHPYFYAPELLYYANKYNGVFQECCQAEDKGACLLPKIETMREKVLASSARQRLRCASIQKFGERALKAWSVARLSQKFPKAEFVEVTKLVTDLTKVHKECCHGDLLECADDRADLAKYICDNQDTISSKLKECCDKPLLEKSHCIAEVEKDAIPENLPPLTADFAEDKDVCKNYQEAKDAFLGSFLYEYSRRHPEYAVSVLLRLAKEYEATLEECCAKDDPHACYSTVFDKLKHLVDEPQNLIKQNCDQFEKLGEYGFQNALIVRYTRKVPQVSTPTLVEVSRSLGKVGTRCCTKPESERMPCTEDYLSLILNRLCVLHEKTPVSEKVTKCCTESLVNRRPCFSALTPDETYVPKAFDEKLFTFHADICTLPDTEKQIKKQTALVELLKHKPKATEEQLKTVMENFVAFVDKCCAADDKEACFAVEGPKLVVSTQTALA

| Compound | composite z-score [1] | composite Z-score [2] | composite z-score [3] | composite z-score [4] | composite z-score [5] | composite z-score [6] | composite z-score [7] | composite z-score [8] | composite z-score [9] | composite z-score [10] |
| --- | --- | --- | --- | --- | --- | --- | --- | --- | --- | --- |
| C=C(COC)/C(=C/C[C@@H](OC(=O)c1ccncc1)c1ccc(CO)o1)c1cnc2ccccc2c1 | 0.516 | 1.35 (inactive) | 0.412 | -0.14 | 0.951 | 0.831 | 0.589 | 1.3 | 1.47 | 1.23 |
| COc1ccc(C(O)C2C=CC3C(=O)N(c4ccccc4)C(=O)C3N2Nc2ccccc2)cc1OCc1ccccc1 (stereo not given) | 0.853 | 0.153 (inactive) | 0.505 | -0.0798 | 0.503 | 3.06 | 0.0392 | 1.31 | -0.356 | 1.09 |
| C=C(COC)/C(=C/C[C@@H](OC(=O)c1ccncc1)c1ccc(OCCO)cc1)c1cnc2ccccc2c1 | 0.646 | -0.41 (inactive) | 0.321 | -0.0804 | 0.854 | 0.514 | 0.39 | 1.31 | 1.53 | 1.15 |
| C=CCN1C(=O)[C@]2(CC=C)N=C(c3ccc(OCCCO)cc3)O[C@@H]2c2ccccc21 | 0.93 | 1.66 (inactive) | 0.193 | -0.0648 | 0.675 | 1.35 | 0.053 | 1.33 | 0.689 | 1.14 |
| Cc1ccc(S[C@]2(C(=O)NC(C)C)CC(=O)N(C3Cc4ccccc4C3)[C@@H]2c2ccc(CO)cc2I)cc1 | -0.25 | 0.0777 (inactive) | -0.641 | -0.359 | 0.825 | 3.04 | 0.387 | 0.318 | 0.02 | -0.181 |
| CN(C)C(=O)[C@@]1(Cc2ccccc2N=[N+]=[N-])COC(c2ccc(OCCCO)cc2)=N1 | 0.623 | 1.69 (inactive) | 0.12 | -0.268 | 0.71 | 1.89 | 0.0648 | 0.905 | 0.118 | 1.12 |
| O=C1NC(=O)C2C1C=CC(C(O)c1ccc(Br)cc1)N2Nc1ccccn1 (stereo not given) | 0.849 | -0.838 (inactive) | 0.327 | 0.176 | 0.822 | 0.991 | 0.74 | 0.0126 | 0.913 | 0.48 |
| CCOC(=O)C[C@H]1[C@H](OC(=O)c2ccc(C(=O)c3ccccc3)cc2)[C@@H](NC(=O)c2ccc3ccccc3c2)c2cc(OCCCO)ccc2N1C(=O)c1ccccc1 | 0.362 | 0.224 (inactive) | 0.0893 | 0.127 | 0.197 | 1.26 | 0.8 | 1.32 | -0.257 | 1.04 |
| COCC(=C=CC[C@H](O)c1ccc(OCCO)cc1)C[C@H](O)COCc1ccccc1 | 0.589 | 0.0082 (inactive) | -0.123 | -0.14 | 0.561 | 1.07 | 0.476 | 0.703 | 0.538 | 0.654 |
| CON(C)C(=O)C=C1C[C@@H](c2cccc(Cl)c2)O[C@@H](c2cccc(Cl)c2)O1 | 0.268 | 0.294 (inactive) | 0.0897 | -0.131 | 0.628 | 0.339 | 0.166 | 0.474 | 0.648 | 1.01 |
| O=C1OC[C@@H](c2ccccc2)N2CC(/C=C/c3ccccc3)=CC12 (stereo not given in full) | 0.0154 | 0.142 (inactive) | -0.36 | -0.189 | 0.453 | -0.428 | 0.133 | -1.57 | -0.713 | -0.044 |
| [N-]=[N+]=NCc1ccccc1C[C@@]1(C(=O)N2CCCCC2)N=C(c2ccc(OCCCO)cc2)O[C@@H]1c1ccccc1N=[N+]=[N-] | 0.79 | 0.131 (inactive) | 0.0522 | -0.13 | 0.378 | 2.1 | -0.0562 | 1.09 | -0.186 | 1.08 |
| COC(=O)[C@@]1(Cc2ccc(F)cc2)[C@H]2c3cc(C(=O)N4CCCC4)n(CCc4c[nH]c5ccc(OC)cc45)c3C[C@H]2CN1C(=O)c1ccccc1 | 0.871 | 0.298 (inactive) | 1.43 | 0.849 | 0.313 | 2.33 | -0.143 | 0.929 | -0.0865 | 1.09 |
| C#CCNC(=O)[C@H](Cc1ccccc1)NC(=O)[C@@H](N=[N+]=[N-])C(C)C | 0.51 | -0.197 (inactive) | -0.0431 | -0.134 | 0.179 | 0.88 | 0.0338 | 1.01 | 0.747 | 0.584 |
| CN(C)CCCNC(=O)[C@@H]1c2ccccc2C(=O)N(Cc2ccc(OC(F)(F)F)cc2)[C@H]1c1ccc(CO)cc1 | -0.298 | 0.729 (inactive) | 0.0469 | -0.115 | 0.398 | 1.4 | 0.602 | 1.26 | 0.151 | 0.675 |
| COCCOC(=O)N1C(=O)[C@@]2(c3cc(C#CC4(O)CCCCCC4)ccc31)[C@H](C(N)=O)[C@H]1C(=O)O[C@H](c3ccccc3)[C@H](c3ccccc3)N1[C@@H]2c1ccc(O)cc1 | 0.21 | -0.014 (inactive) | 0.676 | -0.0349 | 0.181 | 1.27 | 0.298 | 1.12 | 0.47 | 0.866 |
| CN1C(=O)[C@@]2(CCS(=O)(=O)c3ccccc3)N=C(c3ccc(OCCCO)cc3)O[C@H]2c2ccccc21 | 0.159 | 0.334 (inactive) | 0.058 | -0.146 | 0.688 | 2.74 | 0.428 | 1.28 | 0.0089 | 1.1 |
| COc1ccc(C(O)C2C=CC3C(=O)N(c4ccccc4)C(=O)C3N2Nc2ccc(C#N)cc2)c2ccccc12 (stereo not given) | 1.07 | 1.3 (inactive) | 0.0248 | 0.0847 | 0.734 | 2.48 | 0.537 | 1.28 | -0.32 | 1.22 |
| C[C@H]1C2=C3C(CC[C@H]4C(OCc5ccc(F)cc5C(F)(F)F)OC[C@](C)([C@@H]34)N(C(=O)OC(C)(C)C)C2)C(CO)C1CO (stereo not given in full) | 0.953 | 1.08 (inactive) | 0.266 | 0.0831 | 0.352 | 3.19 | 0.505 | 1.31 | -1.44 | 0.862 |
| COCCOC(=O)N1C(=O)[C@@]2(c3cc(C#CC4(O)CCCCCC4)ccc31)[C@H](C(=O)N1CCCCCCC1)[C@H]1C(=O)O[C@H](c3ccccc3)[C@H](c3ccccc3)N1[C@@H]2c1ccc(OCCO)cc1 | 0.513 | 3.82 (inactive) | 1.73 | 0.819 | 0.705 | 3.34 | 1.35 | 1.29 | 1.52 | 1.14 |
| CC(C)N1CC=CC23O[C@@H]4C=CCOC(=O)[C@@H]4[C@H]2C(=O)N(C(C)CO)[C@@H]3C1=O (stereo not given in full) | -0.385 | 0.365 (inactive) | -0.149 | -0.0891 | 0.406 | 0.0561 | 1.06 | -0.876 | -1.03 | 0.261 |
| CN(C)CCCNC(=O)[C@@]1(C)c2ccccc2C(=O)N(Cc2cc(C(F)(F)F)cc(C(F)(F)F)c2)[C@H]1c1ccc(CO)cc1 | 0.193 | 0.222 (inactive) | -0.0984 | -0.0341 | 0.485 | 0.155 | 0.0017 | -0.546 | -1.03 | -1.04 |
| O=C1C[C@]2(c3ccc([N+](=O)[O-])cc3)C(=O)N(Cc3ccccc3)c3cc(CO)ccc3[C@H]2N1CC12CC3CC(CC(C3)C1)C2 | -0.729 | -0.767 (inactive) | -0.356 | -0.207 | -0.406 | 0.284 | 1.66 | -1.26 | -1.27 | -1.73 |
| CCOC(=O)C[C@H]1[C@H](OC(=O)c2ccc(-c3ccccc3)cc2)[C@@H](NC(=O)c2ccc3ccccc3c2)c2cc(OCCCO)ccc2N1C(=O)c1ccc2ccccc2n1 | 0.587 | 0.152 (inactive) | 0.178 | 0.0278 | 0.137 | 1.06 | -0.0403 | 1.04 | -0.0835 | 0.954 |
| CC(C)CN1C(=O)[C@@]2(c3ccc([N+](=O)[O-])cc3)CC(=O)N(CC34CC5CC(CC(C5)C3)C4)[C@@H]2c2ccc(CO)cc21 | 0.291 | -0.585 (inactive) | -0.0016 | -0.189 | 0.411 | 0.0815 | -0.0349 | -0.772 | -1.52 | 0.436 |
| Cc1ccc(S[C@]2(C(=O)NCc3ccccc3)CC(=O)N(C(C)C)[C@@H]2c2ccc(CO)cc2I)cc1 | 0.838 | 0.46 (inactive) | -0.221 | -0.0268 | 0.304 | 2.56 | 0.704 | -0.29 | -1.59 | -1.29 |
| [N-]=[N+]=Nc1ccccc1C[C@@]1(C(=O)O)N=C(c2ccc(OCCCO)cc2)O[C@@H]1c1ccccc1 | 0.952 | 0.77 (inactive) | 0.0208 | -0.0895 | 0.799 | 2.76 | 0.45 | 1.03 | -0.777 | 1.15 |
